# Results taken from publication PMC4552634, “A New Set of Chemical Starting Points with Plasmodium falciparum Transmission-Blocking Potential for Antimalarial Drug Discovery” (PLoS ONE, 2015).
# Screen size: about 13,000 compounds; about 3,200 (25%) showed an effect of 50% or more. Some of the results follow.
# System: P. falciparum stage V gametocytes
# Design: BacTiter-Glo ATP luminescence viability of purified stage V gametocytes in 384-well plates, per cent inhibition versus DMSO
# Conditions: 48 h, 5 µM; inhibitor
row,SMILES,% Inhibition [%]
1,O=[N+]([O-])c1ccc(-c2ccc(C=NNc3nc(Nc4ccccc4)nc(Nc4ccccc4)n3)o2)cc1 [TCMDC-124230],-25.78
2,Cc1ccc(CN2CCCN(Cc3ccc(C(=O)Nc4ccc(Cl)cc4)cc3)CC2)s1 [TCMDC-136414],86.68
3,Cc1cc2nc(-c3ccc(/C=C/C(=O)NC4CCN(Cc5ccccc5)CC4)cc3)[nH]c2cc1C [TCMDC-140434],78.1
4,CN(CCON1C(N)=NC(N)=NC1(C)C)c1ccccc1 [TCMDC-131733],4.514
5,COC(=O)c1ccc2nc(-c3ccc(/C=C/C(=O)NC4CCN(Cc5ccccc5)CC4)cc3)[nH]c2c1 [TCMDC-140446],84.95
6,CCOC(=O)c1c(C)noc1Nc1cccc(C)c1C [TCMDC-131454],-30.94
7,COc1cccc(OC2CCN(C(=O)c3ccc(-c4ccc(N5CCCC5=O)cc4C)cc3)CC2)c1 [TCMDC-136524],29.3
8,COc1cccc(-c2cnc(N)c(-c3nc4ccc(F)cc4[nH]3)c2)c1 [TCMDC-138791],-6.276
9,COc1ccc2c(c1CCNCCCCNCCc1c(OC)ccc3c1CCCC3)CCCC2 [TCMDC-137324],111.7
10,COc1ccc(CC2(c3ccc(F)cc3)N=C(N)N(CCCc3cccnc3)C2=O)cc1 (stereo not drawn) [TCMDC-136541],12.34
11,CN(C)CC(=O)N(Cc1ccc(Cl)c(Cl)c1)Cc1csc(-c2ccc(CNCc3ccccc3)cc2)n1 [TCMDC-141814],21.62
12,COc1ccc(C2CC(c3cccs3)=NN2C(=O)c2ccco2)cc1OC (centres unmarked) [TCMDC-123796],12.69
13,Cc1cc(NC(=O)CCN2CCN(c3cccc(Cl)c3Cl)CC2)ccc1N1CCN(C(C)C)CC1 [TCMDC-136695],39.36
14,CCCOc1cccc(C(=O)N[C@@H](Cc2ccccc2)[C@H](O)CNCc2ccccc2OC)c1 [TCMDC-136706],81.52
15,CC(CN(C)C)C(=O)Nc1ccc(-c2cccc(-c3nc4ccc(C(F)(F)F)cc4[nH]3)c2)cc1 (centres unmarked) [TCMDC-137109],-30.4
16,c1ccc2c(C3CCN(CCCCOc4ccc5c(c4)CCN(CC4CC4)CC5)CC3)c[nH]c2c1 [TCMDC-136244],103.6
17,COc1ccc(CN2CCC(CNCCc3ccccc3Oc3ccccc3)CC2)cc1 [TCMDC-141350],98.78
18,O=C(N[C@@H](Cc1ccccc1)C(=O)NC1CCCCC1)c1ccc(O)c(-c2cccc(C(F)(F)F)c2)c1 [TCMDC-140809],50.49
19,O=C(Cc1ccccc1)NC(c1ccc(Cl)cc1)c1ccc2cccnc2c1O (centres unmarked) [TCMDC-124427],70.3
20,Cc1c(S(=O)(=O)Nc2ccc3nccc(N4CC(C)NC(C)C4)c3c2)sc2ccc(Cl)cc12 (centres unmarked) [TCMDC-139464],2.238
21,COc1c(C2CCN(CCCCNC(=O)C=Cc3cc4cc(Cl)ccc4o3)CC2)ccc2c1CCCC2 [TCMDC-135062],-50.69
22,O=c1[nH]c2ccc3[nH]cccc3c2c1C=Nc1ccc(N2CCN(CCO)CC2)cc1 [TCMDC-138634],-29.23
23,CN1CCC(N(C)C(=O)C=Cc2cn(-c3ccccc3)nc2-c2cc3ccccc3o2)CC1 [TCMDC-124569],79.49
24,COc1ccc2[nH]c(C(=O)Nc3cccc(-c4ccc(CN(C)C)cc4)c3)cc2c1 [TCMDC-134283],-4.108

row,SMILES,% Inhibition [%]
1,COc1cc2c(c(Cl)c1OC)CCN(C(=O)C(F)(F)F)CC2c1ccccc1 (stereo not drawn) [TCMDC-132071],93.25
2,CCn1c(-c2nonc2N)nc2c(C#CC(C)(C)O)ncc(OCCNCCc3ccc(OC)cc3)c21 [TCMDC-136364],100.7
3,CCCCN(CCCC)CCOc1cc2c(cc1OC)CCN2C(=O)/C=C/c1ccccc1Cl [TCMDC-141328],30.32
4,O=C(O)C(F)(F)F.c1ccc2[nH]c(-c3ccc(-c4ccc(CNCC5CCCO5)cc4)s3)nc2c1 (centres unmarked) [TCMDC-133106],-3.113
5,CCCN(CCC)C(=S)N=Nc1c(O)[nH]c2ccccc12 [TCMDC-138078],-20.57
6,COC(=O)CCn1c(C2CCN(CC3CCC(NC(=O)/C=C/c4ccc(Cl)c(Cl)c4)CC3)CC2)nc2ccccc21 (stereo not drawn) [TCMDC-140309],-7.996
7,Cc1cc(N2CCCN(C)CC2)nc(Nc2ccc(Cl)cc2)n1 [TCMDC-137009],14.59
8,Nc1ccc(-c2nc3ccc(Cc4ccc5nc(-c6ccc(N)cc6)[nH]c5c4)cc3[nH]2)cc1 [TCMDC-123486],52.65
9,CC(C)CN1C(=O)C(c2ccc(F)c(F)c2)=C(O)C1c1ccccc1 (centres unmarked) [TCMDC-141919],11.18
10,CCCc1cc(OC)c(CC2c3cccc(O)c3CCN2C)cc1OC (stereo not drawn) [TCMDC-137435],12.33
11,Oc1ccc(Cl)cc1CN1CCC2(CCCN(CC3CCC3)C2)C1 (stereo not drawn) [TCMDC-124637],-23.05
12,Cc1cccc2nc(-c3ccc(-c4ccc(CN5CCCC(O)C5)cc4)s3)[nH]c12.O=C(O)C(F)(F)F (stereo not drawn) [TCMDC-133827],-10.01
13,O=C(/C=C/c1ccc(C(F)(F)F)cc1)NCCCCCN1CCCN(C(=O)Nc2ccc(Cl)c(Cl)c2)CC1 [TCMDC-136104],-57.55
14,CC1CN(C(=O)c2sc3ccccc3c2Cl)CC(C)O1 (centres unmarked) [TCMDC-125225],2.721
15,CCOc1ccc(-c2nonc2NC(=O)CC(C)C)cc1OCC [TCMDC-125196],42.86
16,CCc1c(CCNCC/C=C/CCNCCc2ccc(OC)c(OC)c2CC)ccc(OC)c1OC [TCMDC-132062],100.4
17,CCCCCCn1c(Sc2ccc(C#N)c([N+](=O)[O-])c2)nnc1-c1ccc(Cl)cc1 [TCMDC-135599],28.19
18,Cl.Oc1cccc(Nc2nc(NCC3CCCO3)c3ccccc3n2)c1 (centres unmarked) [TCMDC-123641],-25.34
19,CCN(Cc1ccccc1)C1CCN(Cc2cc(Br)ccc2O)CC1 [TCMDC-123661],1.171
20,COC(=O)c1cccc(CNCc2ccc(-c3cccc(-c4nc5cc(C(F)(F)F)ccc5[nH]4)c3)cc2)c1.O=C(O)C(F)(F)F [TCMDC-132947],-37.36
21,CCCC(=O)Nc1ccc(OCCCN(Cc2ccccc2OC(F)(F)F)c2ccc(C#N)c(C(F)(F)F)c2)cc1 [TCMDC-135667],14.29
22,O=C(N[C@@H](Cc1ccccc1)C(=O)NC1CCCc2ccccc21)c1ccc(O)c(-c2cccc(C(F)(F)F)c2)c1 (stereo partly drawn) [TCMDC-140820],23.49
23,Cc1cc(C(=O)Nc2ccc3c(c2)CCN3C2CCN(Cc3ccc(F)cc3Cl)C2)no1 (centres unmarked) [TCMDC-135081],2.936
24,COc1ccc2ncc(F)c(CCN3CC(O)C(CNCc4ccc5oc(=O)ccc5c4)C3)c2n1 (stereo not drawn) [TCMDC-136499],11.09

row,SMILES,% Inhibition [%]
1,Cc1cccc(C(=O)Nc2ccc(N3CCCN(Cc4cccc(O)c4)CC3)cc2)c1 [TCMDC-134958],-89.08
2,O=C(C(=O)c1ccc(Nc2ccnc3cc(-c4ccccn4)ccc23)cc1)c1ccccc1 [TCMDC-138204],-8.545
3,COc1ccc2c(N/N=C/c3cccc([N+](=O)[O-])c3)cc(C)nc2c1 [TCMDC-142089],108
4,O=C(/C=C/c1ccc(CNCCN2CCOCC2)cc1)NCCc1ccccc1 [TCMDC-140901],-18.05
5,O=C(Nc1ccc2c(c1)CCC2)c1cccc(CN2CCCN(Cc3cccc(O)c3)CC2)c1 [TCMDC-135957],14.29
6,O=C(Nc1cccc(-c2cccc(-c3nc4ccc(C(F)(F)F)cc4[nH]3)c2)c1)c1cccnc1Cl [TCMDC-136838],-52.15
7,CCCC(CNCc1ccc(Cl)c(C(F)(F)F)c1)CNc1nc2ccncc2[nH]1 (centres unmarked) [TCMDC-141057],56.14
8,Cc1nc2ccc3ccc(CNc4ccc(C(=O)CC(CCC(=O)O)C(=O)O)cc4)cc3c2c(=O)[nH]1 (centres unmarked) [TCMDC-137855],12.05
9,CC(C)NCc1cccc(-c2ccc(-c3nc4ccccc4[nH]3)cc2)c1 [TCMDC-132746],23.3
10,CCCCCn1c(Sc2ccc(C#N)c([N+](=O)[O-])c2)nnc1-c1ccc(OC)cc1 [TCMDC-135603],31.95
11,Cc1ccc2c(N/N=C/c3cccc([N+](=O)[O-])c3)cc(C)nc2c1 [TCMDC-142072],87.02
12,NCc1cccc(-c2cccc(CNC3CCN(Cc4ccccc4)CC3)c2)c1 [TCMDC-140477],86.14
13,CCCCCOc1ccc(C=NNc2nc(-c3ccccc3)cc(=O)[nH]2)cc1 [TCMDC-124237],29.87
14,COc1cc(C(=O)NCc2nn(CCN3CCC(N4CCCC4)CC3)cc2-c2ccc(Cl)c(Cl)c2)cc(OC)c1OC [TCMDC-141966],24.89
15,COc1cc(F)c2ncc(F)c(CCN3C[C@H](CNCc4ccc5c(n4)NC(=O)CS5)[C@H](O)C3)c2c1 [TCMDC-136333],73.35
16,CC(Oc1ccc(Cl)cc1)C(=O)NCCC1CCN(CCCCCNC(=O)/C=C/c2ccc(Cl)c(Cl)c2)CC1 (centres unmarked) [TCMDC-140003],96.79
17,CCOC(=O)c1c(NC(=O)c2ccccc2)sc2c(O)c(CNC3CCCCC3)ccc12 [TCMDC-124070],25.8
18,CC(C)(C)C/C=C\c1ccc(C(=O)NCC2CC2)cc1 [TCMDC-138516],17.43
19,O=S(=O)(NCCN1CCCC1)c1cccc(-c2ccc(CNCc3ccsc3)cc2)c1 [TCMDC-132290],92.71
20,Cc1cc(NC(=O)c2cccs2)ccc1OC1CCN(Cc2ccccc2)C1 (stereo not drawn) [TCMDC-133968],-2.762
21,Cc1cccc2nc(-c3ccc(-c4cccc(CNCc5ccc(CN)cc5)c4)s3)[nH]c12.O=C(O)C(F)(F)F [TCMDC-132812],115.3
22,O=C(Nc1cccc(CN2CCCN(Cc3ccsc3)CC2)c1)c1ccc(Cl)c(Cl)c1 [TCMDC-134581],-57.04
23,COc1ccc2nc3cc(Cl)ccc3c(NCCc3ccccc3)c2c1.Cl [TCMDC-137665],-3.627
